Test results as given in PubChem BioAssay AID651664 (NMMLSC, 2012).
Among all 1,800 compounds or so, fewer than 10 were called active.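 The calls were made as follows: active = inhibition of granule release above a set limit; inactive = the rest.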 Not all results are given here.

Experiment: inhibitors of lytic granule exocytosis, flow cytometry, TALL-104 cells, validation set (AID 651664)
Settings: TALL-104 LAMP-1 externalization, at 15.2 µM, hits give high values, stimulated with thapsigargin and PMA

inhibition, active:
Cn1c(-c2ccccc2Br)n[nH]c1=S 89.2%
Cc1ccc(C(=O)C2(C)C3c4cc(Br)ccc4OC(=O)C32C(=O)c2ccco2)cc1 (configuration not stated) 93.2%
N/C(=N\OC(=O)c1cccc(Br)c1)c1ccc(Br)cc1 57.6%
COC(=O)c1ccc(N2C(=O)CC(N(C)CCc3ccc(OC)c(OC)c3)C2=O)cc1 (configuration not stated) 66%

inhibition, inactive:
CCCc1nc2ccccc2c(=O)n1/N=C/c1ccccc1O -1.9%
CCOC(=O)c1ccc(N2C(=O)CC(Sc3nnc(C)s3)C2=O)cc1 (configuration not stated) -0.5%
OCCN=c1cc(-c2ccccc2)oc2ccc(Cl)cc12 3.5%
COc1ccc(NC(=O)c2cccc(S(=O)(=O)N3CCOCC3)c2)cn1 1.5%
CCc1ccc(Nc2ncccc2C#N)cc1 1.1%
CCC(C)NC(=O)CSc1nnc(-c2cc(-c3cccs3)nc3ccccc23)o1 (configuration not stated) -1.3%
O=C1CCCCC1C(Nc1ccc(Cl)cc1)c1ccccc1 (configuration not stated) 1.3%
Cc1nc2c(=O)oc3ccccc3c2n1-c1ccccc1 -0.5%
O=C(O)c1c[nH]c(=S)n1-c1ccc(F)cc1 1.2%
CC1=CC=CN2CC(O)CN=C12 (configuration not stated) 1%
Cc1cc(C(=O)CSc2nc3ccc(Cl)cc3[nH]2)c(C)n1CC1CCCO1 (configuration not stated) 1.6%
N#CC1=C(N)N(c2ccc(Oc3ccccc3)cc2)C(=O)C1 1.8%
Cc1cc(NC(=O)c2cccc3ccccc23)cc(C)c1OCC(=O)N1CCOCC1 -2.8%
COc1ccc(NC(=O)CSc2c(C)nn(-c3nnc(C)c(=O)[nH]3)c2C)cc1 0.5%
CCCCOCCCNC(=O)N[C@H](C(=O)OC)C(C)C -2.9%
CCOc1c(Cl)cc(C(=O)Nc2ccccc2-c2ccccc2)cc1Cl -0.6%
S=c1[nH]nc(-c2ccccc2Cl)n1CC1CCCO1 (configuration not stated) -1.9%
COC(=O)c1ccc(CSc2nc3ccccc3c(=O)n2-c2ccccc2)o1 -0.9%
CN=C(NC)SC1CC(=O)N(c2ccccc2)C1=O (configuration not stated) 3.9%
NC(=S)N/N=C/c1ccc(-c2cccc([N+](=O)[O-])c2)o1 1.9%
Cc1occc1C(=O)Nc1ccc2ccccc2c1 0.2%
Cn1c(CN2CCCC2)nc2cc(NS(=O)(=O)c3ccc(Cl)cc3)ccc21 -3.8%
[O-]C1=N/[N+](=C/c2ccccc2Cl)CC1 -2.2%
CN1CCN(C(=O)c2ccc3c(c2)NC(=O)C(N2CCOCC2)S3)CC1 (configuration not stated) 3.1%
O=C(COC(=O)c1ccccc1)NCc1ccco1 -0.5%
N#Cc1c(-c2ccccc2)nc(-c2ccccc2)nc1N1CCOCC1 -0.6%
COc1ccc(C)cc1-n1nnnc1SCc1cn2ccsc2n1 -3.3%
CSCC[C@H](NC(=O)NCCC1=CCCCC1)C(=O)O 1.1%
C=C(C)CN1C(=O)C(O)(CC(=O)c2ccc3c(c2)OCCO3)c2ccccc21 (configuration not stated) 1.5%
COc1cccc2cc(C(=O)Nc3cccc(C)n3)c(=O)oc12 4.9%
CC(C)(C)NC(=O)C(=O)N/N=C/c1ccc(Br)cc1 -2.4%
CN1CCN(c2nc(-c3ccccc3)nc3c2oc2ccccc23)CC1 1.5%
COc1ccc(N=C2S/C(=C\c3ccc(C)s3)C(=O)N2CC(C)C)cc1 -0.3%
CCCn1c2c(c(O)c(C(=O)Nc3ccccc3)c1=O)CCCC2 1.8%
COC(=O)CN1C(=O)CSc2ncccc21 0.6%
CCc1ccc2c(c1)c(N=NC1=NC(=O)CS1)c(O)n2CC -0.4%
COCCCn1c(-c2ccccc2Cl)n[nH]c1=S 4.6%
O=c1[nH]c2c(s1)C(c1ccccc1)C1C3CCC(C3)C1S2 (configuration not stated) 0.8%
COc1ccc(/C(O)=C2/C(=O)C(=O)N(CCCN(C)C)C2c2ccc(Cl)cc2)cc1OC (configuration not stated) 6.2%
Oc1ccccc1N=Nc1nc(-c2ccccc2)c(-c2ccccc2)[nH]1 -2.4%
CCNc1nc(NCC)nc(OCCOC(=O)COc2ccc(Cl)cc2Cl)n1 -2.4%
CC(=O)COc1ncn(-c2ccccc2)n1 0.2%
O=C(c1ccc(F)cc1)c1ccc(N2CCCC2)cc1 -4.5%
Nc1ncnc2nc(SCc3ccc(Cl)cc3Cl)[nH]c12 6.3%
Cc1ccc(NC(=O)/C(=C\C=C\c2ccccc2)NC(=O)c2ccccc2)cc1 -0.3%
COc1ccc(CN2CCOCC2)cc1 1.5%
Cc1ccc(-c2nc(N)c3c(-c4ccc(C)cc4)nn(C(C)(C)C)c3n2)cc1 0%
O=C(c1ccc(S(=O)(=O)N2CCCCCC2)cc1)N1CCC(CN2C(=O)c3cccc4cccc(c34)C2=O)CC1 0.6%
CCC(C)N=CC1=C(O)CC(c2ccccc2)CC1=O (configuration not stated) -2.1%
O=C(CSc1ncnc2c1cnn2Cc1ccccc1)Nc1ccc2c(c1)OCCO2 0.3%
CCOC(=O)c1[nH]c(C)c(/C(O)=C2\C(=O)C(=O)N(CCN(C)C)C2c2ccncc2)c1C (configuration not stated) 4%
COC(=O)c1cc(NC(=O)CN(c2ccc3c(c2)OCO3)S(C)(=O)=O)ccc1Cl 1.7%
COc1ccc(C(CNC(=O)c2ccc(N3CCCC3=O)cc2)N(C)C)cc1 (configuration not stated) -2%
Fc1ccc(C2=Nn3c(Cc4ccccc4F)nnc3SC2)cc1 1.3%
Cc1nnc(N(CCC#N)CCC#N)s1 0%
Cc1nc(NCc2ccco2)c2oc3ccccc3c2n1 -2.5%
COc1ccc(CCNC(=O)c2ccccc2NC(=O)c2ccco2)cc1OC -1.7%
COc1ccccc1NC(=O)CC1COc2ccccc2O1 (configuration not stated) -0.3%
O=S(=O)(CCc1nc2ccccc2o1)c1ccc(Cl)c(Cl)c1 -2.2%
COc1ccc(C(C)=O)cc1CN1C(=O)NC2(CCCCC2)C1=O -0.4%
Clc1ccccc1C1SCC2Nc3ccccc3CN21 (configuration not stated) 0.1%
CC(=O)c1ccc(N2CCN(CCC#N)CC2)c(F)c1 8.2%
C1=C(c2ccccc2)Nc2nnnn2C1c1cccs1 (configuration not stated) 0.7%
O=C(COc1ccccc1O)N1CCN(C(=O)c2ccco2)CC1 0.9%
Nc1nc(CSc2nc3ccccc3s2)nc(N2CCCCC2)n1 3.2%
Cc1nn(C)cc1CNC(=O)CCC(=O)O 5.3%
CCC(C)(C)NC(=O)C(c1ccco1)N(C(=O)Cn1nnc2ccccc21)c1ccc2c(c1)OCO2 (configuration not stated) -0.1%
Cc1ccc(S(=O)(=O)N2CCN(C(=O)c3cc4c(C)nn(-c5ccccc5C)c4s3)CC2)cc1 -1.8%
COc1cc(OC)cc(C(=O)Nc2nc3ccccc3[nH]2)c1 -1%
CCC(C#CCN1CCCCC1)(CC)OCCC#N 25.8%
CC(C)(C)NC(=O)C1Cc2ccccc2CN1C(=O)Nc1cccc(Cl)c1 (configuration not stated) 3.6%
Cc1cc(C)c(S(=O)(=O)NCc2cn3c(C)csc3n2)c(C)c1 -4.5%
Cc1cc2ccccc2nc1SCC(=O)N1c2ccccc2CC1C (configuration not stated) -0.9%
CCOc1ccccc1N1CC(C(=O)Nc2nccs2)CC1=O (configuration not stated) -1.1%
Cn1c(Cl)c(C(=O)Nc2ccccc2)c2ccccc21 -1.3%
CCCCN(CCCC)C(=S)N/N=C/c1c(C)[nH]n(-c2ccccc2)c1=O -0.4%
O=C(COc1ccc(F)cc1)c1ccc2c(c1)CCCC2 -2.8%
N/C(=N\OC(=O)c1ccc(Cl)cc1Cl)c1ccc(Cl)cc1 5.2%
N/C(=N\OC(=O)CCCN1C(=O)c2ccccc2C1=O)c1ccc(Br)cc1 -3.6%
CC(=O)N1CCN(S(=O)(=O)c2cccc(C(=O)NC3CCCc4ccccc43)c2)CC1 (configuration not stated) 0%
Cc1ccc2c(c1Br)/C(=N/N1C(=O)c3ccccc3C1=O)C(=O)N2 -3.6%
CCCCN(CCCC)CP(=O)(c1ccccc1)c1ccccc1 0%
CCn1c(-c2ccccc2)c[nH]c1=S -1.3%
O=C(c1ccccc1)N(CCN1CCOCC1)C1(C(=O)Nc2ccccc2)CCCCC1 5.2%
O=C1CCC(=O)N1c1nc2nc(-c3ccccc3)cc(=O)n2[nH]1 -1.6%
O=C(NCC1CCCO1)/C(=C\c1ccco1)NC(=O)c1ccccc1 (configuration not stated) -2.2%
O=c1cc(N2CCc3ccccc3C2)[nH]c(=O)n1C1CCCCC1 8.4%
CCN(CC)C(=O)CSc1nc2ccccc2c(=O)[nH]1 0.4%
CC(C(=O)O)N1C(=O)CSc2ncccc21 (configuration not stated) 2.4%
O=C1c2ccccc2-c2c1nc1c([n+]2[O-])CCCC1 -5.1%
COCCNc1nc2ccccc2nc1NS(=O)(=O)c1ccc(C)cc1C 2.3%
Cc1ccccc1C1CC(c2ccccc2OC(F)F)Nc2ncnn21 (configuration not stated) -2.3%
O=C(NCc1ccc2c(c1)OCO2)c1cccc(F)c1 6.2%
